# Test results reported in PubChem BioAssay.
# Measured potencies and affinities stand elsewhere. Activity calls are given as the source filed them.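 The calls were made as follows, unless noted: active = a dose-response fit showing signal loss, with half-maximal concentration no higher than twice the top tested dose; inconclusive = flat fit between 30% and 70% signal loss, or poor fit; inactive = the rest.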
# Assay: C. neoformans lysis by adenylate kinase leakage – AK release luminescence, cherry-picks, dose response (AID 687000;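 active = fitted dose curve reaches 40% lysis signal rise at or below the highest valid concentration tested for that sample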;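 also: luminescent detection of adenylate kinase leaking from lysed yeast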)
# Details: 4 h, 100% = twice the neutral-control signal; series mostly up to 15 µM
row,Compound,outcome
1,C[C@@H]1CN([C@H](C)CO)C(=O)c2cc(NC(=O)Nc3cccc4ccccc34)ccc2O[C@@H]1CN(C)C(=O)Nc1ccccc1,inactive
2,COc1ccc(C2=Nc3ccccc3NC(=O)C2N(C(=O)c2cc3ccccc3[nH]2)c2ccccc2)cc1 (stereo not drawn),inactive
3,O=C(CSc1ncnc2c1cnn2-c1ccccc1)Nc1ccc2c(c1)OCO2,inactive

# Assay: viability loss in HepG2 hepatoma cells – cell-based, cherry-picks, set 2, cytotoxicity control, dose response (AID 687002)
# Details: ATP luminescence (CellTiter-Glo), 48 h; series mostly up to 26 µM
row,Compound,outcome
1,Cc1ccccc1NC(=O)C(=O)NCCCN1CCCC1=O,inactive
2,O=C(NC1CCCCC1)N[C@H]1C=C[C@@H](CC(=O)N2CCOCC2)O[C@@H]1CO,inactive
3,Cc1noc(C)c1S(=O)(=O)Nc1ccc2c(c1)CC(=O)N([C@H](C)CO)C[C@H](C)[C@@H](CN(C)S(=O)(=O)c1cn(C)cn1)O2,inactive
4,CC(C)NC(=O)Nc1ccc2c(c1)CC(=O)N([C@@H](C)CO)C[C@@H](C)[C@H](CN(C)C(=O)Nc1ccc3c(c1)OCO3)O2,inactive
5,Cc1ccc(CSc2ncnc3c2cnn3-c2ccc(C)cc2)cc1,inactive
6,COc1cccc(-c2ccc3c(c2)[C@H]2[C@H](CCN2C(=O)Cc2ccncc2)[C@H](CO)N3C)c1,inactive
7,CC(C)NC(=O)N(C)C[C@H]1OCCCC[C@H](C)Oc2ccc(NC(=O)c3ccccc3)cc2C(=O)N([C@@H](C)CO)C[C@@H]1C,inactive
8,Cc1cccc(C)c1NC(=O)C1CCCN1C(=O)NCc1ccccc1 (stereo not drawn),inactive
9,C[C@H]1CN([C@@H](C)CO)C(=O)c2cc(NC(=O)Nc3ccc(F)cc3)ccc2O[C@@H]1CN(C)S(C)(=O)=O,inactive
10,O=C(N[C@H]1CC[C@H](CCn2cc(-c3ccccn3)nn2)O[C@H]1CO)c1ccc(F)cc1,inactive
